D1 antag = blocks dopamine activation of the human D1 receptor; P21728; HEK293 TREx D1 cells, calcium flux, dopamine EC80; hits give low values; activity change, negative = inhibition, % at 10 µM; actives 3.2% (n = 360,000); AID 504652; in the data active means activity change below about -30%; further: on the % scale 0 is the no-effect control and ±100 the full control effect
Target sequence (P21728 whole entry, looked up): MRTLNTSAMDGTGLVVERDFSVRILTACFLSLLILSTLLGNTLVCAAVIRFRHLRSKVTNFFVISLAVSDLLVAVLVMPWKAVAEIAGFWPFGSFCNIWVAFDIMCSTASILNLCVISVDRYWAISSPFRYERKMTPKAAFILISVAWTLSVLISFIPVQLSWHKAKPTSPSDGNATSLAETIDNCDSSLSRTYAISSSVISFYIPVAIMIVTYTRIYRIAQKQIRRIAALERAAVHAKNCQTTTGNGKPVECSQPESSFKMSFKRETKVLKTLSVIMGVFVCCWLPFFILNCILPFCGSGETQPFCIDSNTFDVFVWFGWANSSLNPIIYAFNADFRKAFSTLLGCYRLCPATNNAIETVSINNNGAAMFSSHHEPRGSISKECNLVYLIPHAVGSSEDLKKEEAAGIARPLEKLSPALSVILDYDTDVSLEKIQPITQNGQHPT
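Tetracycline-induced HEK293 T-REx cells with force-coupled D1 receptor were loaded with a no-wash calcium dye. Compound was added after a 10 s baseline and read kinetically for 180 s; EC80 dopamine was then added and calcium flux followed another 180 s.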
DRD3 antagonist = blocks the human D3 dopamine receptor. P35462. D3R cells, DiscoveRx beta-arrestin luminescence, antagonist mode; hits give low values. max response, negative = inhibition, %. actives 2.5% (n = 360,000); in the data active means max response below about -50%; inconclusive means no clear call, values can overlap the other calls; further: on the % scale 0 is the no-effect control and ±100 the full control effect
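Cells plated overnight at 1500 cells/well, then exposed to library compounds with dopamine controls for 90 minutes at 37 degrees C. DiscoveRx reagent added for 30–60 minutes at room temperature; luminescence read, quantitative HTS format.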
D1 ag = human D1 receptor agonism; P21728; HEK293 T-REx D1 cells, calcium flux, agonist mode; activation, % at 2 µM; actives 1% (n = 360,000); in the data active means activation above about 30%; further: 0% is about no effect
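Tetracycline-induced HEK293 TREx D1 cells, force-coupled to calcium signalling, were dye-loaded with a no-wash calcium kit. Compound was pin-added after a 10 s baseline. Fluorescence was read kinetically at 1 cycle/s for 180 s, with calcium rises flagged as agonism.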
D1 potentiator = human D1 dopamine receptor positive modulation; HEK293 TREx D1 cells, calcium flux, dopamine EC20 potentiation; AID 504651; P21728; potentiation, % at 10 µM; actives 0.036% (n = 360,000); in the data active means potentiation above about 30%; further: 0% is about no effect
DRD3 agonist = activates the human D3 dopamine receptor; P35462; D3R DiscoveRx beta-arrestin cells, luminescence, 90 min; max activation, %; actives 0.58% (n = 410,000); AID 652048; in the data active means max activation above about 30%; further: 0% is about no effect
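Agonist mode: compounds and dopamine controls were applied to plated cells for 90 min at 37 degrees C after an overnight attachment at 1500 cells/well. Luminescent read-out followed 30 - 60 minutes at room temperature with DiscoveRx detection reagent.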
The depositor's hits bear a star; u = inconclusive; x = no result shown; ! = not active in a repeat. In the library only some 6% were active in any assay of this set; here they are far more common.

SMILES	D1 antag	DRD3 antagonist	D1 ag	D1 potentiator	DRD3 agonist
O=C(O)CC1S/C(=N/N=C/C=C/c2ccccc2)NC1=O (configuration not stated)	19	u	1	0	-4
CCN(CC)c1ccc(C(=C2C=CC(=[N+](CC)CC)C=C2)c2ccc(S(=O)(=O)O)cc2S(=O)(=O)[O-])cc1	x	-8	x	x	-15
O=C(CCSc1ccccc1)Nc1ccc(S(=O)(=O)Nc2ncccn2)cc1	3	4	0	-3	2
CC(C)c1c(C(=O)N/N=C/c2cccc(OCc3ccccc3)c2)nnn1-c1nonc1N	2	45	7	2	40*
COc1ccccc1N=c1oc2cc(O)ccc2cc1C(N)=O	-17	-54*	7	-4	-10
CC1Cc2ccccc2N1C(=O)Cn1cc(C(F)(F)F)ccc1=O (configuration not stated)	x	-117*	x	x	-14
CCCCN(C=O)c1c(CC)nc2c(OCc3ccc(Cl)cc3Cl)cccn12	x	-57*	x	x	-13
O=C(Nc1ccc(Cl)cc1)c1cccs1	-39*	1	1	-7	8
CC(NS(=O)(=O)c1cccc(Cl)c1F)[C@H](O)c1ccccc1 (some centres not stated)	x	0	x	x	5
C=C[C@]1(C)C[C@@H](OC(=O)CSCCN(CC)CC)[C@]2(C)C(C)CC[C@]3(CCC(=O)[C@H]32)[C@@H](C)[C@@H]1O (some centres not stated)	10	-89*!	2	-3	-59
O=C(CN1CCN(c2ccccn2)CC1)N1CC(O)CO1 (configuration not stated)	-12	3	2	2	2
O=C(CSc1ncc(-c2ccc(F)cc2)[nH]1)N1CCCCC1	4	-59*	1	-5	-1
CC1(C)[C@@H](O)CC[C@]2(C)C3C(O)C=C4[C@H]5C[C@@](C)(CO)CC[C@]5(C)CC[C@]4(C)[C@]3(C)CC[C@@H]12 (some centres not stated)	26	53	2	5	65*
CCCCn1c(SCC(=O)NCc2ccccc2)nc2ccc(N3CCOCC3)cc2c1=O	-1	35	-3	-6	34*
COc1cc(Cl)c(C)cc1NC(=O)CC(c1ccc(F)cc1)N1Cc2ccccc2C1=O (configuration not stated)	-4	x	4	0	-18
CC(C)Oc1ccc(CNS(=O)(=O)c2ccc(-c3cc(C(F)(F)F)on3)s2)cc1	1	x	4	-3	-28
CCN(CC)c1nc2c(S(=O)(=O)c3ccccc3)nnn2c2ccc(Cl)cc12	0	x	1	1	-2
CN1CCN(C(=O)c2ccc(C3SCC(=O)N3Cc3ccco3)cc2)CC1 (configuration not stated)	1	-59*	2	7	1
Cc1cccc(C)c1Nc1nnc(SCc2nc3ccccc3c(=O)[nH]2)s1	-4	0	18	-1	5
CCCOc1ccc(C2C(=O)N(C3CCCCCC3)CC(=O)N2C(C)C)cc1OC (configuration not stated)	-9	x	-4	0	-5
CS(=O)(=O)N1N=C(c2ccc(Br)cc2)CC1c1cccs1 (configuration not stated)	-25	0	1	0	-5
COc1ccc2nc(C)cc(Nc3ccccc3O)c2c1	-35*	-2	-1	-5	-2
O=C(CCCCCn1c(=S)[nH]c2ccc(N3CCOCC3)cc2c1=O)NC1CCN(Cc2ccccc2)CC1	-32*	-17	0	-8	-15
CC(=O)c1cccc(NC(=O)Cn2c(=O)c(CNc3ccc(C)cc3)cc3cc4c(cc32)OCCO4)c1	9	x	24	-2	3
COc1ccc(CC(=O)Nc2cccc(-c3csc(C)n3)c2)cc1	-1	-12	0	-5	-7
SMILES	D1 antag	DRD3 antagonist	D1 ag	D1 potentiator	DRD3 agonist
COc1ccc(Cl)cc1NS(=O)(=O)c1cccc(C(=O)NCC(c2ccco2)N(C)C)c1 (configuration not stated)	6	-82*	5	-2	-13
C/C(=N/NC(=O)c1ccncc1)c1cc2ccc(O)cc2oc1=O	-7	18	41*	-2	14
COc1ccc(C(=O)NC(=S)NCC2CCCO2)cc1 (configuration not stated)	30	-9	2	2	-1
NC(=O)CC(NC(=O)Cc1ccc(Br)cc1)c1ccc(N2CCC(Cc3ccccc3)CC2)c([N+](=O)[O-])c1 (configuration not stated)	6	-97*	3	-2	-2
CCOc1ccc(C2c3c(oc4ccc(C)cc4c3=O)C(=O)N2CCCN2CCOCC2)cc1 (configuration not stated)	-5	x	1	-6	0
CCOC(=O)c1c(C)[nH]c(C)c1S(=O)(=O)N1CCC(C(=O)Nc2ccc(F)cc2F)CC1	2	x	2	-3	3
Cc1cc(C)c2oc(C(=O)Nc3c(C)n(C)n(-c4ccccc4)c3=O)cc(=O)c2c1	-12	x	1	1	2
O=C(OCC(O)C(O)C(O)C(SCc1ccccc1)SCc1ccccc1)c1ccccc1 (configuration not stated)	x	-67*	x	x	-5
COc1cccc2c1cc1c(=O)n(CC(=O)N3CCN(c4cccc(C)c4C)CC3)nc(C)n12	2	1	0	2	71*
Cc1cc(C(=O)OCC(=O)NC(=O)c2cccn2C)c2ccccc2n1	17	26	45*	-4	-3
CC1CCC2(CC1)NC(=O)N(CC(=O)N(Cc1ccccc1)C(C)(C)C)C2=O (configuration not stated)	-10	9	1	-10	0
O=C(c1cccc(S(=O)(=O)Nc2ccc(F)cc2)c1)N1CCCC1	5	0	1	-4	0
CCOc1ccc(-n2nc3ccc(NC(=O)COc4ccc(OC)cc4)cc3n2)cc1	-14	x	0	0	2
COc1ccc2nc(C)cc(Nc3ccccc3OC)c2c1	x	u	x	x	-6
COc1ccccc1N1CCN(Cc2ccco2)CC1	4	-76*	3	-2	-9
CN(CC/C=C1/c2ccccc2CSc2ccccc21)CCCO	-30	u	31*	-8	-17
N#C/C(=C/N1CCOCC1)c1ccccc1	x	14	x	x	3
CCN(CCCNC(=O)c1cc(Nc2ccccc2OC)nc2ccccc12)c1cccc(C)c1	-35*	x	1	-3	9
Cc1cc2[nH]c(=O)c3ccccc3n2n1	-72*	8	2	-7	2
O=C(N/N=C/c1c(O)n(-c2ccccc2Cl)c(=O)c2ccccc12)c1cccnc1	1	20	28	0	-3
COc1ccc(Nc2nc(NN)nc(Nc3ccc(OC)cc3)n2)cc1	-31*	-26	2	-2	-11
COc1cc(NC(=O)Cn2c(=O)n(Cc3ccccc3Cl)c(=O)c3cc(OC)c(OC)cc32)cc(OC)c1	0	x	6	4	-6
COc1ccc(NC(=O)C2CCCN(S(=O)(=O)c3c(C)[nH]c(=O)[nH]c3=O)C2)cc1 (configuration not stated)	-31*!	-15	0	-4	1
CN1CC(=O)N(CC(=O)Nc2cccc(C#N)c2)c2ccccc2C1=O	-16	x	2	-2	9

Bioassay records: PubChem BioAssay, National Center for Advancing Translational Sciences (NCATS)
